# Laboratory results: PubChem BioAssay (NCATS)
# Records with an inconclusive call do not appear. A call without a number means that no potency is given here. The source made the active and inactive calls. Calls come from the whole dose curve; as a rule, active = well fitted inhibition curve with a large enough effect; inconclusive = small, poorly fitted or top-dose-only effect; inactive = flat fitted curve, though single readings scatter.
# Target: Calcium and integrin-binding protein 1 (Homo sapiens) (UniProt Q99828)
# Experiment: Primary qHTS for Identification of Calcium Integrin Binding Protein 1 (CIB1) Competitor (AID 1508620); note: top concentration of the series differs between compounds
# Conditions: CIB1-GST / FITC-alphaIIb peptide fluorescence polarization; series mostly up to 57.7 µM
# Procedure, shortened: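 Fluorescence polarization competition: GST-tagged CIB1 (1 uM final) preincubated with compound 15 min at room temperature, then FITC-labelled alphaIIb peptide (100 nM final) added. After 15 min at room temperature, polarization read at Ex 480/Em 540.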
# Calcium and integrin-binding protein 1 (Homo sapiens), sequence (Q99828 whole entry, looked up): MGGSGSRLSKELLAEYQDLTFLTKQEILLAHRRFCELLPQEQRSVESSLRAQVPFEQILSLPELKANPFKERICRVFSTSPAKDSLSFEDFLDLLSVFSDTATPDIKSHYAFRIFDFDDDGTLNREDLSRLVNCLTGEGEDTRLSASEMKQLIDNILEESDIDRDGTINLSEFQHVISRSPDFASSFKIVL
row,Structure (SMILES),Potency
1,N#Cc1c(N(CC(=O)O)CC(=O)O)sc(C(=O)O)c1CC(=O)O,inactive
2,Nc1ncnc2c1c(-c1cccc(OCc3ccccc3)c1)cn2C1CC(CN2CCC2)C1 (stereo not given),inactive
3,O=C1NC(=O)C(c2cnc3ccccn23)=C1c1cn2c3c(cccc13)CN(C(=O)N1CCOCC1)CC2,inactive
4,CS(=O)(=O)c1ccc(C2=C(c3ccccc3)C(=O)OC2)cc1,inactive
5,CN(C)CCN(C)C(=O)c1ccc(NC(=O)Nc2ccc(-c3nc(N4CCOCC4)c4ccn(CC(F)(F)F)c4n3)cc2)cc1,inactive
6,CCC(=O)N1CCN(c2ccc(-n3c(=O)ccc4cnc5ccc(-c6cnc7ccccc7c6)cc5c43)cc2C(F)(F)F)CC1,inactive
7,O=C(C=Cc1ccc(O)cc1)c1ccc(O)cc1O,inactive
8,N#Cc1ccc(Oc2ccc3c(c2)COB3O)cc1,inactive
9,CC[C@@H]([C@H](C)O)n1ncn(-c2ccc(N3CCN(c4ccc(OCC5CO[C@@](Cn6cncn6)(c6ccc(F)cc6F)C5)cc4)CC3)cc2)c1=O (stereo not given in full),inactive
10,COc1c(C)cnc(Cn2cnc3c(Cl)nc(N)nc32)c1C,inactive
11,CCCCCOC(=O)Nc1nc(=O)n([C@@H]2O[C@H](C)[C@@H](O)C2O)cc1F (stereo not given in full),inactive
12,COc1ccc(Cn2ccc3ccc(C(=O)NO)cc32)cc1,inactive
13,Cc1ccc(NC(=O)Nc2cc(C(F)(F)F)ccc2F)cc1Nc1ccc2c(c1)NC(=O)C2=Cc1ccc[nH]1,inactive
14,C[C@@H](O)[C@H]1C(=O)N2C(C(=O)OCOC(=O)C(C)(C)C)=C(SC3CN(C4=NCCS4)C3)[C@H](C)[C@H]12,inactive
15,NC[C@H]1O[C@H](O[C@@H]2[C@@H](O)[C@@H](O[C@H]3O[C@H](CO)[C@@H](O)[C@H](N)[C@@H]3O)[C@H](N)C[C@@H]2N)[C@H](O)[C@@H](O)[C@H]1O,inactive
16,CC(C)Oc1cc(Nc2nc(N[C@@H](C)c3ccc(F)cn3)ncc2Cl)[nH]n1,inactive
17,Cc1cnc(CNC(=O)c2c(=O)c3ccc(N4CCCN(C)CC4)nc3n3c2sc2ccccc23)cn1,inactive
18,CCN(CC)CCCCNc1nc2cc(Cl)c(Cl)cc2nc1-c1ccc(-c2cccs2)s1,inactive

row,Structure (SMILES),Potency
1,C=CC(=O)Nc1cccc(Sc2nc(Nc3ccc(N4CCN(C)CC4)cc3)ncc2Cl)c1,inactive
2,CNc1nc(-c2ccc3c(N)n[nH]c3c2)cc(N2C[C@@H](C(=O)NC3CCCCC3)CC[C@@H]2C)n1,inactive
3,O=C(c1ccc(C=Cc2n[nH]c3ccccc23)cc1)N1CCNCC1,inactive
4,O=C(O)CCNc1cc(N2CCc3ccccc3CC2)nc(-c2ccccn2)n1,inactive
5,COc1nc(C)cnc1NS(=O)(=O)c1cccnc1-c1ccc(-c2nnco2)cc1,inactive
6,Cc1ccc(S(=O)(=O)Nc2nc3ccccc3nc2Nc2ccc3nsnc3c2)cc1,inactive
7,Cc1ccc2c(c1)C(=O)[C@]1(O)CCN(c3ccccc3)C1=N2,inactive
8,CCNC(=O)[C@H]1O[C@@H](n2cnc3c(N)nc(NCCc4ccc(CCC(=O)O)cc4)nc32)[C@H](O)[C@H]1O,inactive
9,C[C@@]1(C(=O)Nc2ccc(F)nc2)CCCN1c1nc(Nc2cc(C3CC3)[nH]n2)c2cccn2n1,inactive
10,CN(C)CCOc1ccc(C(=C(CCCl)c2ccccc2)c2ccccc2)cc1,inactive
11,CC1(COc2ccc3c(c2)ncn3-c2ccc3cccc(N4CCC(N)CC4)c3n2)COC1,inactive
12,O=C(Nc1ccc(OC(F)(F)F)cc1)c1sccc1NCc1ccnc2ccccc12,inactive
13,CC[C@H](CC#N)OC(=O)N[C@@H](C)c1cccc(NC(=O)Nc2ccc(-c3cnco3)c(OC)c2)c1,inactive
14,N#CC1(c2cccc(C(=O)Nc3cc(Oc4ccc5nc(NC(=O)C6CC6)sc5n4)ccc3F)c2Cl)CC1,inactive
15,O=C(O)Cc1cccc(OCCCN(Cc2cccc(C(F)(F)F)c2Cl)CC(c2ccccc2)c2ccccc2)c1,inactive
16,CCC[C@H](Nc1nc(-c2ccc(NC(=O)NCC)c(OC)c2)ncc1C)c1cccnc1,inactive
17,Nc1nc(Cl)nc2c1ncn2[C@@H]1O[C@H](CO)[C@@H](O)[C@H]1F,inactive
